# GPT2 inhibitor: blocks human glutamate pyruvate transaminase 2. Recombinant GPT2, coupled pyruvate oxidase/HRP Amplex Red fluorescence. hit rate 0.25% among 100,000. Potency, µM (doses to about 57.7 µM), for inactives: at the highest dose activity change, negative = inhibition, hits mostly inhibitors; also: potency is read from the fitted curve at half-maximal effect; nearly all actives have a fitted effect of over 60% in size
#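 Fluorescence of coupled pyruvate oxidase/HRP/Amplex Red system (50uM Amplex, 30 min, dark) reports pyruvate formed by GPT2. Enzyme reaction: 10ng/uL GPT2, 2mM L-alanine, 250uM a-KG, 30 min room temperature, pH 7.5; 50uM AOA control.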
# HEK293 viab: cell viability loss counter-screen. HEK-293-SNCA-luc viability, GF-AFC fluorescence, 24 h. Potency, µM (highest dose often 57.1 µM), for inactives: at the top dose activity change, negative = cytotoxicity, hits mostly cytotoxic. hit rate 0.12% among 150,000. AID 1671193;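 also: potency is read from the fitted curve at half-maximal effect; 0% = DMSO-treated cells and -100% = medium-only wells without cells; nearly all actives have a fitted effect of over 30% in size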
#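 Cytotoxicity counterscreen: after 24 h compound treatment of genome-edited SNCA-luciferase HEK-293 cells, live-cell protease substrate GF-AFC read by fluorescence after 30 min; activity scaled between DMSO (0%) and medium-only (-100%), curves Hill-fitted.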
# SNCA expr inh: inhibitors of alpha-synuclein (SNCA) gene expression | AID 1671194 | Potency, µM (top dose mostly 57.2 µM), without a hit: top-dose activity change, negative = inhibition, hits mostly inhibitors | hit rate 0.17% among 140,000 | HEK-293 SNCA-luciferase knock-in, luminescence, 24 h;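 also: potency is read from the fitted curve at half-maximal effect; plate controls were DMSO cells for no effect and cell-free wells for full effect; nearly all actives have a fitted effect of over 45% in size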
# IP6K1 inh: blocks human inositol hexakisphosphate kinase 1 | Q92551 | activity change, % (series mostly up to about 58 µM) | hit rate 0.81% among 140,000 | IP6K1 kinase, ADP-Glo luminescence, 2 h; stronger effect = lower value; in the data active = activity change below about -25%
# Target sequence (Q92551 whole entry, looked up): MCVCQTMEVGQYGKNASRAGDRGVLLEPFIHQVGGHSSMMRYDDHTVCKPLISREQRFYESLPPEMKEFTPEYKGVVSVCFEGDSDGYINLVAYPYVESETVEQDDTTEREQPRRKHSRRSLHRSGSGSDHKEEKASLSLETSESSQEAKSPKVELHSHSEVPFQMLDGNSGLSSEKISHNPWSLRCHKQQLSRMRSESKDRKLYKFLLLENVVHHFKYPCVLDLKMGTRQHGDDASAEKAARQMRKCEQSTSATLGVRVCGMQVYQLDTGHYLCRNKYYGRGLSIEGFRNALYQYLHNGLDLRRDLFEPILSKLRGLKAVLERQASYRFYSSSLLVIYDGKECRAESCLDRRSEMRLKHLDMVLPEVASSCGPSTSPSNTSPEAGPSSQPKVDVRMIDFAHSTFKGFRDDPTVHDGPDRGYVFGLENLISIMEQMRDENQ
#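 ADP-Glo luminescence measures ADP made by human IP6K1 during a 2 h RT reaction with ATP/IP6 (mix at 1.3 mM/130 uM); top library doses 57.5 and 19.1 uM final.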
# IP6K1 inh cnf: human IP6K1 inhibition, confirmatory; shares compounds with IP6K1 inh; recombinant IP6K1 kinase, ADP-Glo luminescence, 2 h; Potency, µM (series often up to 49 µM), for the others: top-dose activity change, negative = inhibition, usual class: inhibitors; hit rate 13% among 1,200; also: potency is read from the fitted curve at half-maximal effect; nearly all actives have a fitted effect of over 65% in size
# The depositor's hits bear a star; i = inactive; ? = inconclusive; / = no result shown; ! = not confirmed by another sample; [ ] = dose if it differs, or a comment. An excerpt weighted towards active compounds, which were near 1% of everything screened. Unless noted, calls follow the shape of the dose curve; as a rule, active = well fitted curve in the direction sought with a large enough effect; inconclusive = small, poorly fitted or top-dose-only effect, or another doubt; inactive = no such curve, though single readings can be large; an effect the other way counts as inactive or inconclusive. Unless noted, % is scaled to controls: 0 for no effect and ±100 for the full control effect.
SMILES,GPT2 inhibitor,HEK293 viab,SNCA expr inh,IP6K1 inh,IP6K1 inh cnf
CCOc1cccc(-c2nc3ccccc3c(=O)o2)c1,/,8%,94%,-29*,?
COc1cccc(CNC(=O)Nc2cc(C(=O)NCc3cccc(F)c3)ccc2N2CCCC2)c1,/,?,7%,-26*,2%
COc1cccc(-c2cc(C(=O)N(C)CC#N)c3cnn(C)c3n2)c1,/,/,/,8,/
Cc1ccc2c(CNCc3cccc(Cl)c3)c(C(=O)O)n(Cc3ccc(F)cc3Cl)c2c1,/,-3%,8%,-27*,17%
CC(C)c1ccc(-c2cc(=O)c3ccccc3o2)cc1,i,-9%,/,-78*,3.3µM*
COc1ccccc1Nc1ccnc(N2CCCC(C(=O)NCc3ccc(F)cc3)C2)n1 (configuration not stated),i,1%[12.5 µM],?,5,/
CC(=O)Oc1c(-c2ccc(NC(=O)c3ccccc3)cc2)c(-c2cccc(F)c2)nn1-c1ccccc1,?,1%,-3%,10,/
O=C(NCc1ccc(F)cc1)C1CCCN(Cc2cccc(-c3cccs3)c2)C1 (configuration not stated),-12%,-9%,-23%,-5,/
COc1cccc(-c2nc3cc(SC)ccc3cc2CN(C)Cc2ccno2)c1,-14%[11.5 µM],-4%,8%,-33*,-11%
NC(=O)CSc1oc(-c2ccco2)nc1S(=O)(=O)c1ccc(Br)cc1,/,6%,-15%,-33*,?
CN(C)C(=O)N(C)Cc1cccc(N2CCN([S+](=O)([O-])c3c(Cl)cccc3Cl)CC2)c1F,/,/,/,6,/
Cc1ccc(CNC(=O)c2c(Nc3ccccc3C)sc(C(=O)c3ccc(F)cc3)c2N)cc1,/,?,?,-26*,1%
O=C1c2cnc(-c3cccc(CO)c3)nc2OCCN1c1ccccc1,-6%[88.5 µM],-16%[87.6 µM],7.9µM*,-40*,?
Cn1ncc2c(C(=O)NC3CCCC3)cc(-c3ccccc3C(F)(F)F)nc21,/,/,/,-5,/
O=C(NCCN[S+](=O)([O-])c1cccc(C(F)(F)F)c1)c1cccc(-c2ccsc2)c1,-2%,-26%,-16%,-4,/
Cc1cc(C)n2nc(C(=O)N3CCC(Cc4cccc(C(N)=O)c4)C3)nc2n1 (configuration not stated),2%,-1%,-7%,12,/
Cc1ccc([S+](=O)([O-])NC2CCN(Cc3cccc(-c4ccc(F)c(F)c4)c3)CC2)cc1,?,-27%,-37%,1,/
O=C(Cc1c[nH]c2ncc(-c3ccc(F)cc3)cc12)NCc1cccnc1,5%[88.5 µM],-3%[87.6 µM],0%[87.6 µM],-18,/
Clc1ccc(-c2cc3c(cn2)CN(Cc2ccncc2)CCN3)cc1,-28%[88.5 µM],-2%[87.6 µM],-20%[87.6 µM],-27*,-1%
COc1ccc(C2=NS(=O)(=O)N(C)C(C(=O)NCc3ccccc3)=C2)cc1OC,/,4%,38%,-26*,-12%
COc1ccc(CCNc2nc3c(-c4cccc(C)c4)nnn3c3ccccc23)cc1OC,/,?,14%,-32*,-5%
C#Cc1cccc(Nc2ncnc3cc(OCCOC)c(OCCO)cc23)c1,i,?,?,/,/
Cc1nn(-c2ccccc2)c(OC(=O)c2ccccc2)c1S(=O)(=O)c1ccccc1,/,9%,-18%,-33*,46%
CN(c1ccccc1)c1cc(=O)c2ccnc(-c3cccnc3)c2o1,1%[88.5 µM],-3%[87.6 µM],?,-22,/
Cc1noc(C)c1-c1cc2c(cc(C)n2CCN(C)C)c(-c2ccc(CO)cc2)n1,?,-11%[87.6 µM],10%[87.6 µM],21,/
SMILES,GPT2 inhibitor,HEK293 viab,SNCA expr inh,IP6K1 inh,IP6K1 inh cnf
COc1ccc(-c2nc(-c3c(C)noc3C)cc3c2cc(C)n3CCN(C)C)cn1,-14%[88.5 µM],-16%[87.6 µM],44%[87.6 µM],-11,/
Cc1cccc(CN2C(=O)c3ccccc3Sc3ccc(C(=O)NCc4ccco4)cc32)c1,/,-11%,17%,5,/
O=C(O)c1cccc(NC(=O)c2cccc(S(=O)(=O)Nc3cccc(C(=O)O)c3)c2)c1,/,3%,23%,-28*,?
Cc1ccc(CC(=O)NCc2nc(-c3ccccc3)no2)cc1,/,10%,14%,-27*,-15%
COc1cccc(C(=O)N2CCC(n3cc(-c4nc(-c5ccccc5)no4)nn3)C2)c1 (configuration not stated),i,?,?,17,/
COc1cc2ncnc(Nc3cc(Br)c(O)c(Br)c3)c2cc1OC,?,-11%,3%,-15,?
CCC(=O)N1CCc2cc(OC)c(OC)cc2C1COc1ccc2c(C)cc(=O)oc2c1 (configuration not stated),/,-4%,22%,-31*,-3%
CC(C)C(=O)Nc1cccc(NC2=NS(=O)(=O)c3ccccc32)c1,/,-1%,2%,18,/
CCCCCCCCOc1ccccc1C(=O)Nc1ccc(C(=O)OCC[N+](C)(CC)CC)cc1,1%,?,9%[25.6 µM],-37*,?
CC(C)Oc1cccc(-c2nnc(CCC(=O)NCCc3cccs3)c(=O)[nH]2)c1,i,9%,0%,-27*,?
Cc1nn(-c2ccccc2)c2c1C(C1CC1)N(C1CN(C(=O)NC(C)c3ccccc3)C1)C2=O (configuration not stated),/,/,/,10,/
O=C(NCc1ccccc1Cl)C1CCN(c2nccc(Nc3ccccc3F)n2)CC1,-20%,6%[12.5 µM],22%,-2,/
COc1ccc(NS(=O)(=O)c2cc(-c3onc(C)c3C)ccc2C)c(OC)c1,/,4%,0%,0,/
Clc1ccc2c(c1)-n1cc(-c3ccccc3)nc1CO2,/,?,85%,-28*,?
COc1ccc2nc3n(c2c1)[C@@H](CNC(=O)c1ccc(F)cc1)COC3,-23%[88.5 µM],-13%[87.6 µM],0%[87.6 µM],-26*,?
O=C(O)c1cc(O)c(O)c(O)c1,?,6%[23.9 µM],-42%[25.6 µM],-28*,-11%
CC1(C)OC2=C(C(=O)c3ccccc3C2=O)[C@H](NCc2ccccc2)[C@H]1O,14µM*,14µM*,12µM*,/,/
CC(=O)N1CCc2c(sc3c2c(=O)n(-c2cccc(Cl)c2C)c(=O)n3Cc2ccccc2C)C1,/,?,-7%,18,/
CN1CCN(c2ccc(-c3cc4c(ccn4C)c(C(=O)NCC4CCOCC4)n3)cc2)CC1,i,-2%,7%,-9,/
COc1cc(-c2cc(C)c3cccc(OC)c3n2)cc2c1OCCN(C(=O)CCN)C2,-17%,8%,7%,-8,/
CCOc1cc(C(=O)Nc2ccc(-c3nc4ncccc4o3)cc2C)cc(OCC)c1OCC,/,5%,-20%,-26*,9%
COc1ccc(N2CCN(S(=O)(=O)c3ccc(-c4cnc(C5CC5)o4)cc3)CC2)cc1,/,-8%,-10%,-41*,-7%
Cc1nn(-c2ccccc2)c2c1C(C)N(C1CCCN(C(=O)c3ccccc3F)C1)C2=O (configuration not stated),/,/,/,5,/

# Assay outcomes deposited in PubChem BioAssay by National Center for Advancing Translational Sciences (NCATS).
